Measured values from PubChem BioAssay (Tox21).
Results filed as inconclusive are left out. Entries that show only a call come without a potency. Activity calls are given as the source filed them. Calls come from the whole dose curve; as a rule, active = well fitted curve in the direction sought with a large enough effect in the repeat runs; inconclusive = weak or mixed curves; inactive = no such curve, though single readings can be large; an effect the other way counts as inactive or inconclusive.

assay: qHTS RealTime-Glo MT Cell Viability Assay in HepG2 cells - 40 hour (AID 1224870); details: RealTime-Glo luminescence; series mostly up to 76.8 µM; note: nearly all actives have a fitted effect of over 50% in size; note: potency is the fitted concentration of half-maximal effect
Procedure, shortened: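 Real-time viability: cells seeded at 600 per well together with NanoLuc and cell-permeant prosubstrate, compounds added after 5 h incubation. Luminescence tracked at 0, 8, 16, 24, 32 and 40 h of exposure.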

SMILES | Potency
c1ccc(CNc2ncnc3c2ncn3C2CCCCO2)cc1 (stereo unspecified) | inactive
CC(C)(C)C1(CCc2ccc(Cl)cc2)CO1 (stereo unspecified) | inactive
O=C1OC[C@H](Cc2cccc(O)c2)[C@H]1Cc1cccc(O)c1 | inactive
Nc1ccc(NC(=O)c2ccc(N)cc2)cc1 | inactive
O=C(O)CCCc1c[nH]c2ccccc12 | inactive
CC[C@@H](CO)NCCN[C@@H](CC)CO | inactive
CC(C)(C)C(O)/C=C/c1ccc2c(c1)OCO2 (stereo unspecified) | inactive
C/C(C=O)=C\c1ccccc1 | inactive
CCO[Si](C)(CCCOCC1CO1)OCC (stereo unspecified) | inactive
ClC1=C(Cl)C1(Cl)Cl | inactive
Nc1c(Cl)cc(Cl)cc1[N+](=O)[O-] | inactive
COc1ccc(-c2cc(C(F)F)nn2-c2ccc(S(N)(=O)=O)cc2)cc1F | inactive
COC(=O)Nc1nc2ccc(C(=O)C3CC3)cc2[nH]1 | inactive
CCCCCCCC/C=C/C(=O)O | inactive
CC(=O)N[C@@H](Cc1ccc(O)cc1)C(=O)O | inactive
Cc1ccc(Nc2c(F)cccc2Cl)c(CC(=O)O)c1 | inactive
C=Cc1ccc(OC(C)=O)cc1 | inactive
CCCOC(=O)c1c(Cl)c(Cl)c(Cl)c(Cl)c1C(=O)OCCC | inactive
COc1ccc(/C=C/C(=O)c2ccc(OC)cc2OC)cc1 | inactive

SMILES | Potency
Nc1ccc(N=Nc2ccc(N)cc2)cc1 | inactive
CC1=C2[C@@H]([C@H](C)CC[C@H]2/C=C(\C)C(=O)O)[C@H](O)C1 | inactive
CNCc1ccc(NC(=O)c2c[nH]c3c2C(=O)CCC3)cc1 | inactive
O=C1CC[C@@H](C(=O)O)N1 | inactive
CCCc1nc2c(C)cc(-c3nc4ccccc4n3C)cc2n1Cc1ccc(-c2ccccc2C(=O)O)cc1 | inactive
C=CC(=O)O | inactive
COc1cc(NC(C)CCCN)c2ncccc2c1 (stereo unspecified) | inactive
O=C(O)/C=C/c1ccc(O)c(O)c1 | inactive
COc1cc(NS(=O)(=O)c2ccc(N)cc2)nc(C)n1 | inactive
CC(=O)NCCO | inactive
CN(C)CC/C=C1\c2ccccc2Sc2ccc(Cl)cc21 | 23.9 µM (active)
COc1cc(OC)c2ccc(=O)oc2c1 | inactive
CCCCCc1ccco1 | inactive
Nc1nc(-c2ccc([N+](=O)[O-])cc2)cs1 | inactive
O=C(C(=O)c1ccco1)c1ccco1 | inactive
O=C(Oc1ccccc1)c1ccc2ccccc2c1O | inactive
CC(C(=O)O)c1ccc(C(=O)c2cccs2)cc1 (stereo unspecified) | inactive
O=C(CCS)OCC(COC(=O)CCS)(COC(=O)CCS)COC(=O)CCS | inactive
CCCCCCC(CO)CCCC (stereo unspecified) | inactive

assay: A CellTox Green Cytotoxicity Assay to monitor cytotoxicity in HEK293 cells - 40 hour (AID 1224871); details: CellTox Green fluorescence; series mostly up to 76.8 µM; note: nearly all actives have a fitted effect of over 45% in size; note: potency is the fitted concentration of half-maximal effect
Procedure, shortened: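 Fluorescence from a DNA-binding dye excluded by viable cells was measured repeatedly in the same HEK293 wells (600 cells/well) during continuous compound exposure at 37 C. Each assay gives one read point: 0, 8, 16, 24, 32 or 40 h.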

SMILES | Potency
c1ccc(CNc2ncnc3c2ncn3C2CCCCO2)cc1 (stereo unspecified) | inactive
CC(C)(C)C1(CCc2ccc(Cl)cc2)CO1 (stereo unspecified) | inactive
Nc1ccc(NC(=O)c2ccc(N)cc2)cc1 | inactive
C/C(C=O)=C\c1ccccc1 | inactive
ClC1=C(Cl)C1(Cl)Cl | inactive
Nc1c(Cl)cc(Cl)cc1[N+](=O)[O-] | inactive
COc1ccc(-c2cc(C(F)F)nn2-c2ccc(S(N)(=O)=O)cc2)cc1F | inactive
COC(=O)Nc1nc2ccc(C(=O)C3CC3)cc2[nH]1 | inactive
CCCCCCCC/C=C/C(=O)O | inactive
Cc1ccc(Nc2c(F)cccc2Cl)c(CC(=O)O)c1 | inactive
COc1ccc(/C=C/C(=O)c2ccc(OC)cc2OC)cc1 | inactive
Nc1ccc(N=Nc2ccc(N)cc2)cc1 | inactive
CNCc1ccc(NC(=O)c2c[nH]c3c2C(=O)CCC3)cc1 | inactive
O=C1CC[C@@H](C(=O)O)N1 | inactive
CCCc1nc2c(C)cc(-c3nc4ccccc4n3C)cc2n1Cc1ccc(-c2ccccc2C(=O)O)cc1 | inactive
CN(C)CC/C=C1\c2ccccc2Sc2ccc(Cl)cc21 | 23.9 µM (active)
O=C(C(=O)c1ccco1)c1ccco1 | inactive
O=C(Oc1ccccc1)c1ccc2ccccc2c1O | inactive
O=C(CCS)OCC(COC(=O)CCS)(COC(=O)CCS)COC(=O)CCS | inactive

assay: qHTS RealTime-Glo MT Cell Viability Assay in HEK293 cells - 16 hour (AID 1224872); details: RealTime-Glo luminescence; series mostly up to 76.8 µM; note: top concentration of the series differs between compounds; nearly all actives have a fitted effect of over 50% in size
Procedure, shortened: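 Luminescence generated by NanoLuc from substrate produced by living HEK293 cells served as the viability signal. Each value reflects the reading at its stated time point during continuous 40 h compound exposure at 37 C.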

SMILES | Potency
O=C1OC[C@H](Cc2cccc(O)c2)[C@H]1Cc1cccc(O)c1 | inactive
O=C(O)CCCc1c[nH]c2ccccc12 | inactive
CC[C@@H](CO)NCCN[C@@H](CC)CO | inactive
CC(C)(C)C(O)/C=C/c1ccc2c(c1)OCO2 (stereo unspecified) | inactive
CCO[Si](C)(CCCOCC1CO1)OCC (stereo unspecified) | inactive
CC(=O)N[C@@H](Cc1ccc(O)cc1)C(=O)O | inactive
C=Cc1ccc(OC(C)=O)cc1 | inactive
CCCOC(=O)c1c(Cl)c(Cl)c(Cl)c(Cl)c1C(=O)OCCC | inactive
CC1=C2[C@@H]([C@H](C)CC[C@H]2/C=C(\C)C(=O)O)[C@H](O)C1 | inactive
C=CC(=O)O | inactive
COc1cc(NC(C)CCCN)c2ncccc2c1 (stereo unspecified) | inactive
O=C(O)/C=C/c1ccc(O)c(O)c1 | inactive
COc1cc(NS(=O)(=O)c2ccc(N)cc2)nc(C)n1 | inactive
CC(=O)NCCO | inactive
COc1cc(OC)c2ccc(=O)oc2c1 | inactive
CCCCCc1ccco1 | inactive
Nc1nc(-c2ccc([N+](=O)[O-])cc2)cs1 | inactive
CC(C(=O)O)c1ccc(C(=O)c2cccs2)cc1 (stereo unspecified) | inactive
CCCCCCC(CO)CCCC (stereo unspecified) | inactive
